# Measurements published in PubChem BioAssay (NCI).
# Where “and” joins values, the source holds several entries; their conditions need not be identical. Equal entries are not always repeated. Compounds without any hit were thinned out: in the full panel of roughly 83,000, 20% have a hit.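 Percent growth is the endpoint: 0 to 100 indicates growth inhibition (40 means 60% inhibition), 0 means no net growth, and negative values indicate cell death.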 Calls of active or inactive are those of the source. How the source made its calls: active means growth percent below 10; inactive means the rest.
# System: MDA-MB-468 breast
# Test: NCI-60 one-dose screen, 48 h (100 = growth as untreated, 0 = no growth, -100 = all killed)
# Conditions: 10 µM unless noted
row,SMILES,growth
1,CS(=O)(=O)c1nccc(-c2c(-c3cccc(O)c3)nc3sccn23)n1,60.1% (inactive)
2,Cc1cc(-c2ccccc2)cc(C)n1,103% (inactive)
3,C=C(C)[C@@H]1CC[C@]2(C(=O)N3CCN(C)CC3)CC[C@]3(C)[C@H](CC[C@@H]4[C@@]5(C)CC(=C/c6ccncc6)/C(=N/O)C(C)(C)[C@@H]5CC[C@]43C)[C@@H]12,62.2% (inactive)
4,Cc1cc(C)c2c(n1)sc1c(Nc3ccc(Cl)cc3)ncnc12,19% (inactive)
5,CC(=O)Nc1cccc2cc(O)ccc12,112% (inactive) and 101% (inactive) and 110% (inactive)
6,CCNC(=O)c1[nH]cc(-c2ccccc2)c1-c1cc(OC)c2c(c1OC)OCO2,104% (inactive)
7,O=C1c2cc(Br)ccc2Oc2cc([N+](=O)[O-])ccc2N1c1ccc(I)cc1F,105% (inactive)
8,CN1CCN(c2ccc3c(c2)nc(NNC(=O)c2ccncn2)c2cccn23)CC1,19.7% (inactive)
9,C[C@@H]1C[C@H](N)C[C@H](c2ccncc2NC(=O)c2ccc(F)c(-c3c(F)cccc3F)n2)C1,22.3% (inactive)
10,C=C1C(=O)O[C@H]2[C@H]1CC/C(COC(=O)C(=O)c1cn(C)c3ccc(OC)cc13)=C\CC[C@@]1(C)O[C@@H]21,-63.6% (active)
11,Clc1ccc(SSc2ccc(Cl)cc2)cc1,95.7% (inactive) and 95.5% (inactive)
12,CC1CCCN(CCCCCOc2ccc3oc4ccc(Cl)cc4c(=O)c3c2)C1 (configuration not stated),68.7% (inactive)
13,CCOc1ccc(/C=N/Nc2cc(C)nc3ccc(Br)cc23)cc1,65.2% (inactive)
14,FC(F)(F)c1ccc(Cn2cc(CSc3nc4ccccc4s3)nn2)cc1,98.7% (inactive)
15,CC(=O)c1c[nH]c2ccc(-c3ccnc(Nc4ccc(NC(=O)c5cccc(F)c5)c(CN5CCOCC5)c4)n3)cc12,-32.9% (active)
16,CN1CCN(CCCOc2cccc3nc(Nc4ccc(F)c(F)c4)ccc23)CC1,-67.3% (active)
17,C=CC(=O)Nc1cccc(Nc2nc(Nc3ccc(N4CCN(C(C)=O)CC4)cc3OC)ncc2C(F)(F)F)c1,-48.8% (active)
18,COc1ccc(-c2csc(NC(=O)c3ccc(Cc4n[nH]c(=O)c5cccnc45)cc3)n2)cc1,64.2% (inactive)
19,COc1ccc(/C=C/C(=O)c2cc3c(N)c(C(=O)Nc4ccccc4C)sc3nc2C)cc1,16.3% (inactive)
20,C[C@H]1[C@H](C)CC[C@]2(C(=O)NCCNCCN)CC[C@]3(C)C(=CC[C@@H]4[C@@]5(C)CCC(=O)C(C)(C)[C@@H]5CC[C@]43C)[C@H]12,34% (inactive)
21,COc1ccc(/C=C2\CCCC3C2=Nc2ccccc2NC3c2ccc(OC)cc2)cc1 (configuration not stated),43.6% (inactive)
22,CCOc1cccc(-c2nc3sccn3c2-c2ccnc(S(C)(=O)=O)n2)c1,-0.693% (active)
23,CCOC(=O)C#Cc1c(C(=O)OCC)nnn1Cc1ccc([N+](=O)[O-])cc1,-19.6% (active)
24,C1CN(CC2CCC(CN3CCOCC3)O2)CCO1 (configuration not stated),102% (inactive)
25,COC(=O)c1cc2c(=O)[nH]cc3c2c(n1)CCC3,97.7% (inactive)
26,Nc1ccc(C2=CC(c3ccc(Cl)cc3)N3C=CSC3=N2)cc1 (configuration not stated),-77.1% (active)
27,CC(=O)OCC1CCCO1 (configuration not stated),105% (inactive)
